Assay results from PubChem BioAssay (NCATS).
Where “and” joins values, the source holds several entries; their conditions need not be identical. Equal entries are not always repeated. Inconclusive results are not listed. Some compounds were tested as several samples or in several runs, with calls that do not always agree. Unmarked numbers belong to inactive results. Calls of active or inactive are those of the source. The call rests on the fitted dose curve; in most records, active means well fitted curve in the direction sought with a large enough effect; inconclusive means small, poorly fitted or top-dose-only effect, or another doubt; inactive means no such curve, though single readings can be large or run the other way.

Experiment: qHTS Assay for Identifying Gametocytocidal Compounds (AID 743244);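 on max response: actives lower the fluorescent signal which means gametocytes are killed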
Conditions: P. falciparum 3D7 stage III-V gametocytes, alamarBlue, 72 h; max response: active compounds read low
Description: Malaria cases and deaths have dropped 50% in 29 countries since 2000 due to the combined effects of long-lasting insecticidal bednets, indoor residual spraying, and artemisinin-based combination therapies (ACTs). This success has raised hopes for malaria eradication and consequently stimulated interest in developing new reagents that block gametocyte transmission such as novel and safe gametocytocidal drugs. However, previous drug development efforts have focused primarily on the asexual parasites that cause symptoms, but not malaria transmission. Consequently, patients can remain infectious for weeks after the clearance of asexual parasites and clinical symptoms. To be transmitted from person to person via a mosquito, the parasites must switch from asexual to sexual development and produce male and female gametocytes. Malaria gametocytes consist of five stages (I, II, III, IV and V). The late stage gametocytes (III, IV and V) are difficult to be cultured in vitro and the long lifespan of mature gametocytes allows them being transmitted from host to mosquitoes unless they are completely eliminated by gametocytocidal agents. To identify gametocytocidal compounds which are capable of killing late stage P. falciparum gametocytes, a high throughput gametocyte viability assay was employed. This assay uses oxidoreduction indicator, alamarBlue, as a general measure of metabolic activity of gametocytes. Within live cells, the nonfluorescent resazurin is reduced to resorufin, a bright red fluorescence dye. Fluorescence decreases upon treatment of gametocytocidal compounds. P. falciparum gametocyte (3D7 strain) was used in this study.
The 1536-well gametocycidal viability assay was based on the previous method of Tanaka et al. Stage III-V gametocytes were tested against three compound libraries, including 4265 compounds from NCGC pharmaceutical collection, 400 from Malaria Box library, and 550 from an internal collection of kinase inhibitors. Briefly, 2.5 ul/well incomplete medium was dispensed into each well of 1,536-well plates using the Multidrop Combi followed by 23 nl compound transferring using the NX-TR Pintool (WAKO Scientific Solutions, San Diego, CA). Then, 2.5 ul/well of gametocytes was dispensed with a seeding density of 20,000 cells/well using the Multidrop Combi. The assay plates were incubated for 72 h at 37C with 5% CO2. After addition of 5 ul/well of 2X AlamarBlue dye (Life Technologies, cat. no. DAL1100), the plates were incubated for 24 h at 37C with 5% CO2 and then were read in a fluorescence detection mode (Ex = 525 nm, Em = 598 nm) on a ViewLux plate reader (PerkinElmer).
On the % scale 0 is the no-effect control and ±100 the full control effect; potency means the concentration at half of the fitted maximal effect.

**Q.** Which max response does the source give for OC(CCN1CCCCC1)(c1ccccc1)C1CCCCC1 (stereo not given) here?
**A.** Its max response is -12% and 9.84%.

**Q.** With OCCN1CCN(CCCN2c3ccccc3C=Cc3ccccc32)CC1 as the molecule, how does the max response read?
**A.** Its max response is -7.06% and 7.36%.

**Q.** What about the Potency of the same molecule?
**A.** Its Potency is 11.2 µM (active).

**Q.** For NC1=NCC2c3ccccc3Cc3ccccc3N12 (stereo not given), which max response is on record?
**A.** Its max response is -4.93% and 13.9%.

**Q.** With Cc1ccc(Cl)c(Nc2ccccc2C(=O)O)c1Cl as the molecule, how does the max response read?
**A.** Its max response is -8.31% and 12.8%.

**Q.** Which max response does the source give for NC(N)=NC(=O)Cc1c(Cl)cccc1Cl here?
**A.** The max response was 5.89% and 26.9%.

**Q.** For Brc1c(NC2=NCCN2)ccc2nccnc12, which max response is on record?
**A.** Its max response is -8.09% and 19.7%.

**Q.** For O=C(CCCN1CCC(O)(c2cccc(C(F)(F)F)c2)CC1)c1ccc(F)cc1, which max response is on record?
**A.** The max response was 20%.

**Q.** With CN1CCN(C2=Nc3ccccc3Oc3ccc(Cl)cc32)CC1 as the molecule, how does the max response read?
**A.** Its max response is 15.1% and -7.99%.

**Q.** For CCO/C([O-])=N/c1c[n+](N2CCOCC2)no1, which max response is on record?
**A.** The max response was -5.19%.

**Q.** Which Potency does the source give for CC(=O)[C@]1(O)Cc2c(O)c3c(c(O)c2[C@@H](O[C@H]2C[C@H](N)[C@H](O)[C@H](C)O2)C1)C(=O)c1ccccc1C3=O here?
**A.** Its Potency is 6.31 µM (active) and 1.12 µM (active).

**Q.** For CN(C)CC/C=C1\c2ccccc2COc2ccccc21, which max response is on record?
**A.** Its max response is 1.05% and 7.48%.

**Q.** For Nc1nc(N)c2nc(-c3ccccc3)c(N)nc2n1, which max response is on record?
**A.** Its max response is -2.09% and -8.78%.

**Q.** With CCCOc1ccccc1-c1nc2n[nH]nc2c(=O)[nH]1 as the molecule, how does the max response read?
**A.** Its max response is -5.53% and 14.3%.

**Q.** For CCCCNC(=O)NS(=O)(=O)c1ccc(C)cc1, which max response is on record?
**A.** The max response was 0.702% and 32.7%.

**Q.** For Cc1nnc(SCC2=C(C(=O)O)N3C(=O)[C@@H](NC(=O)Cn4cnnn4)[C@H]3SC2)s1, which max response is on record?
**A.** Its max response is 5.06% and 32.1%.

**Q.** With CCCCOCCOCCOCc1cc2c(cc1CCC)OCO2 as the molecule, how does the max response read?
**A.** Its max response is 3.05%.

**Q.** Which max response does the source give for CN(C)C/C=C(/c1ccc(Br)cc1)c1cccnc1 here?
**A.** The max response was -5.39% and -10%.

**Q.** For CC(C)NCC(O)c1cc(O)cc(O)c1 (stereo not given), which max response is on record?
**A.** Its max response is 4.9% and 20.6%.

**Q.** For CCN(Cc1ccncc1)C(=O)C(CO)c1ccccc1 (stereo not given), which max response is on record?
**A.** Its max response is 10.4% and 27%.

**Q.** With CC(C)COCC(CN(Cc1ccccc1)c1ccccc1)N1CCCC1 (stereo not given) as the molecule, how does the Potency read?
**A.** The Potency was 22.4 µM (active).

**Q.** And the max response?
**A.** Its max response is 9.9%.

**Q.** For C[C@@H](O)[C@H]1C(=O)N2C(C(=O)O)=C(SCCN=CN)C[C@H]12, which max response is on record?
**A.** Its max response is 3.85% and 8.18%.

**Q.** With c1cnc(N2CCN(Cc3ccc4c(c3)OCO4)CC2)nc1 as the molecule, how does the max response read?
**A.** Its max response is 1.5%.

**Q.** With CN(C)C(=O)Oc1ccc[n+](C)c1 as the molecule, how does the max response read?
**A.** The max response was -5.59% and 6.64%.

**Q.** For COc1cc2c(cc1OC)-c1cc(=Nc3c(C)cc(C)cc3C)n(C)c(=O)n1CC2, which max response is on record?
**A.** Its max response is 25.2%.

**Q.** For O=C(O)CN(CCOCCOCCN(CC(=O)O)CC(=O)O)CC(=O)O, which max response is on record?
**A.** Its max response is -5.05% and 25.1%.

**Q.** With C[C@]12C=CC(=O)C=C1CC[C@H]1[C@@H]3C[C@@H](O)[C@](O)(C(=O)CO)[C@@]3(C)C[C@H](O)[C@@]12F as the molecule, how does the max response read?
**A.** Its max response is 20.4% and -3.94%.

**Q.** For CN1C(=O)CC[C@H]1c1cccnc1, which max response is on record?
**A.** The max response was 3.71% and 23.6%.

**Q.** For CCCN(CCC)C(=O)C(CCC(=O)O)NC(=O)c1ccccc1 (stereo not given), which max response is on record?
**A.** The max response was 9.09% and 23.8%.

**Q.** With O=C1NCN(c2ccccc2)C12CCN(CCCC(c1ccc(F)cc1)c1ccc(F)cc1)CC2 as the molecule, how does the Potency read?
**A.** The Potency was 10 µM (active).

**Q.** Which max response does the source give for CCCNC(C)C(=O)Nc1ccccc1C (stereo not given) here?
**A.** The max response was 7.26% and 27.6%.

**Q.** Which max response does the source give for Cc1nc2c([nH]1)c(=O)n(C)c(=O)n2Cc1ccco1 here?
**A.** Its max response is -4.35% and 2.16%.

**Q.** With CCn1nc(C(=O)O)c(=O)c2cc3c(cc21)OCO3 as the molecule, how does the max response read?
**A.** The max response was 3.16% and -5.51%.

**Q.** With COC(=O)[C@@H](N)Cc1ccc(O)c(O)c1 as the molecule, how does the max response read?
**A.** The max response was 43.3%.

**Q.** Which max response does the source give for CN1CCN(CC(=O)N2c3ccccc3C(=O)Nc3cccnc32)CC1 here?
**A.** The max response was 0.314% and 3.31%.

**Q.** For CC(=O)[C@@]1(O)CC[C@H]2[C@@H]3CCC4=CC(=O)CC[C@]4(C)[C@H]3CC[C@@]21C, which max response is on record?
**A.** Its max response is 5.26% and 15.8%.

**Q.** With CC(=O)OC(C)C[N+](C)(C)C (stereo not given) as the molecule, how does the max response read?
**A.** Its max response is -4.19% and 23.1%.

**Q.** For CC(=O)Nc1nnc(S(N)(=O)=O)s1, which max response is on record?
**A.** Its max response is 9.9% and 9.69%.

**Q.** With O=C(O)CCCCCCCC(=O)O as the molecule, how does the max response read?
**A.** Its max response is 9% and 10.5%.
